Reference: PubChem BioAssay (EPA / NIEHS)
The source made the active and inactive calls. How the source made its calls: active means hit-call score of the fitted dose curve at least 0.9, where 1 is the maximum; inactive means score below 0.9.

How the values were obtained:
Conditions in all cases: mRNA level, 48 h; actives raise or lower the signal
[1] = read-out: Peroxisomal acyl-coenzyme A oxidase 1 (ACOX1) gene, ACOX1 (gene 51); assay: LTEA_HepaRG_ACOX1: Life Technologies and Expression Analysis (LTEA) Assay for Peroxisomal acyl-coenzyme A oxidase 1 (ACOX1) gene using HepaRG (AID 2283467)
In short: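 Differentiated human HepaRG cells were exposed in duplicate for 48 h in serum-free induction medium to eight half-log concentrations up to 100 uM in 0.5% DMSO. ACOX1 mRNA was then quantified by TaqMan qRT-PCR, normalized to ACTB, GAPDH and POLR2A.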

[2] = read-out: Alkaline Phosphatase, Placental (ALPP) gene, ALPP (gene 250); assay: LTEA_HepaRG_ALPP: Life Technologies and Expression Analysis (LTEA) Assay for Alkaline Phosphatase, Placental (ALPP) gene using HepaRG (AID 2283468)
In short: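 HepaRG cells plated 48 h, then exposed in duplicate for 48 h in serum-free induction medium to 8-point half-log series from 100 uM in 0.5% DMSO. ALPP mRNA by TaqMan qRT-PCR, normalized to ACTB/GAPDH/POLR2A; bidirectional fit versus DMSO.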

[3] = read-out: Bcl-2 (BAD) gene, BAD (gene 572); assay: LTEA_HepaRG_BAD: Life Technologies and Expression Analysis (LTEA) Assay for Bcl-2 (BAD) gene using HepaRG (AID 2283469)
In short: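 Differentiated human HepaRG cells in serum-free induction medium were exposed in duplicate for 48 h to eight concentrations (top 100 uM, half-log steps, 0.5% DMSO). BAD mRNA was quantified by qRT-PCR normalised to ACTB, GAPDH and POLR2A, with bidirectional fitting versus DMSO.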

[4] = read-out: Bcl-2 (BAX) gene, BAX (gene 581); assay: LTEA_HepaRG_BAX: Life Technologies and Expression Analysis (LTEA) Assay for Bcl-2 (BAX) gene using HepaRG (AID 2283470)
In short: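 Differentiated HepaRG cells exposed 48 h in serum-free induction medium, eight half-log concentrations from 100 uM, in duplicate, 0.5% DMSO vehicle. BAX mRNA by TaqMan qRT-PCR, normalised to ACTB, GAPDH and POLR2A.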

[5] = read-out: adenosine kinase (ADK) gene, ADK (gene 132); assay: LTEA_HepaRG_ADK: Life Technologies and Expression Analysis (LTEA) Assay for adenosine kinase (ADK) gene using HepaRG (AID 2283471)
In short: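 Following 48 h exposure of HepaRG cells in 0.5% DMSO (top concentration 100 uM, duplicate wells), ADK mRNA induction or suppression was measured by qRT-PCR, normalised to ACTB/GAPDH/POLR2A, and fitted bidirectionally relative to vehicle.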

[6] = read-out: Alpha-fetoprotein (AFP) gene, AFP (gene 174); assay: LTEA_HepaRG_AFP: Life Technologies and Expression Analysis (LTEA) Assay for Alpha-fetoprotein (AFP) gene using HepaRG (AID 2283472)
In short: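 Differentiated human HepaRG cells exposed 48 h in serum-free induction medium, 8-point half-log series from 100 uM in 0.5% DMSO, duplicate. AFP mRNA by qRT-PCR, normalized to ACTB, GAPDH, POLR2A; bidirectional fit vs DMSO.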

BCL2L11 (gene 10018) = assay: LTEA_HepaRG_BCL2L11: Life Technologies and Expression Analysis (LTEA) Assay for Bcl-2 (BCL2L11) gene using HepaRG (AID 2283473)
In short: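 Differentiated human HepaRG cells were exposed 48 h in serum-free induction medium to eight half-log concentrations up to 100 uM in 0.5% DMSO, in duplicate. BCL2L11 mRNA was quantified by TaqMan qRT-PCR, normalized to ACTB, GAPDH and POLR2A; induction or repression fitted versus DMSO.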

[7] = read-out: Apolipoprotein A-V (APOA5) gene, APOA5 (gene 116519); assay: LTEA_HepaRG_APOA5: Life Technologies and Expression Analysis (LTEA) Assay for Apolipoprotein A-V (APOA5) gene using HepaRG (AID 2283474)
In short: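 Differentiated HepaRG cells in serum-free induction medium, exposed 48 h in duplicate to eight half-log concentrations topping at 100 uM (0.5% DMSO). APOA5 mRNA by Fluidigm TaqMan qRT-PCR, normalized to ACTB, GAPDH and POLR2A; bidirectional fit versus DMSO.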

[8] = read-out: Apoptosis regulator Bcl-2 (Homo sapiens) (UniProt P10415); assay: LTEA_HepaRG_BCL2: Life Technologies and Expression Analysis (LTEA) Assay for Bcl-2 gene using HepaRG (AID 2283475)
In short: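 Differentiated human HepaRG cells in serum-free induction medium exposed 48 h, in duplicate, to 8-point half-log series from 100 uM in 0.5% DMSO. BCL2 mRNA by qRT-PCR (TaqMan/Fluidigm), normalized to ACTB, GAPDH, POLR2A; bidirectional fit against DMSO.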

[9] = read-out: Bcl-2 (BID) gene, BID (gene 637); assay: LTEA_HepaRG_BID: Life Technologies and Expression Analysis (LTEA) Assay for Bcl-2 (BID) gene using HepaRG (AID 2283476)
In short: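 Gene expression by qRT-PCR in HepaRG cells after 48 h exposure, duplicate wells, eight half-log concentrations topping at 100 uM in 0.5% DMSO. Normalized to ACTB, GAPDH, POLR2A; bidirectional fitting relative to DMSO.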

Caspase-3 (Homo sapiens) = Caspase-3 (Homo sapiens) (UniProt P42574); assay: LTEA_HepaRG_CASP3: Life Technologies and Expression Analysis (LTEA) Assay for cysteine-aspartic acid protease (CASP3) using HepaRG (AID 2283477)
In short: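 Differentiated HepaRG cells, plated 48 h, were treated in duplicate in serum-free induction medium for 48 h with eight half-log concentrations up to 100 uM in 0.5% DMSO. CASP3 mRNA measured by qRT-PCR, normalized to ACTB, GAPDH, POLR2A.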

[10] = read-out: Cytochrome P450 (CYP24A1), CYP24A1 (gene 1591); assay: LTEA_HepaRG_CYP24A1: Life Technologies and Expression Analysis (LTEA) Assay for Cytochrome P450 (CYP24A1) using HepaRG (AID 2283478)
In short: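 HepaRG cells plated 48 h, then exposed in duplicate in serum-free induction medium for 48 h to 8-point half-log series from 100 uM in 0.5% DMSO. CYP24A1 mRNA by Fluidigm qRT-PCR, normalized to ACTB, GAPDH, POLR2A; bidirectional fit versus DMSO.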

[11] = read-out: Cytochrome P450 (CYP1A2), CYP1A2 (gene 1544); assay: LTEA_HepaRG_CYP1A2: Life Technologies and Expression Analysis (LTEA) Assay for Cytochrome P450 (CYP1A2) using HepaRG (AID 2283479)
In short: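 Differentiated human HepaRG cells in serum-free induction medium exposed 48 hours in duplicate to 8 half-log concentrations from 100 uM, 0.5% DMSO. CYP1A2 mRNA quantified by qRT-PCR, normalized to ACTB, GAPDH and POLR2A; bidirectional fitting versus DMSO.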

[12] = read-out: cysteine-aspartic acid protease (CASP8), CASP8 (gene 841); assay: LTEA_HepaRG_CASP8: Life Technologies and Expression Analysis (LTEA) Assay for cysteine-aspartic acid protease (CASP8) using HepaRG (AID 2283480)
In short: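 Differentiated human HepaRG cells, plated 48 h then switched to serum-free induction medium, were exposed in duplicate for 48 h to 8 half-log concentrations up to 100 uM in 0.5% DMSO. CASP8 mRNA was quantified by qRT-PCR, normalized to ACTB/GAPDH/POLR2A.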

[13] = read-out: Cytochrome P450 (CYP2B6), CYP2B6 (gene 1555); assay: LTEA_HepaRG_CYP2B6: Life Technologies and Expression Analysis (LTEA) Assay for Cytochrome P450 (CYP2B6) using HepaRG (AID 2283481)
In short: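 Differentiated human HepaRG cells in serum-free induction medium, dosed in duplicate for 48 h over 8 half-log concentrations topping at 100 uM (0.5% DMSO). CYP2B6 mRNA measured by TaqMan qRT-PCR, normalized to ACTB, GAPDH, POLR2A; bidirectional fit versus DMSO.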

CYP2C8 (gene 1558) = assay: LTEA_HepaRG_CYP2C8: Life Technologies and Expression Analysis (LTEA) Assay for CYP2C8 using HepaRG (AID 2283483)
In short: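 Differentiated human HepaRG cells were exposed for 48 h in serum-free induction medium to eight half-log concentrations up to 100 uM in 0.5% DMSO, in duplicate. CYP2C8 mRNA was measured by TaqMan qRT-PCR, normalized to ACTB, GAPDH and POLR2A, and fitted bidirectionally against DMSO.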

CYP2C9 (gene 1559) = assay: LTEA_HepaRG_CYP2C9: Life Technologies and Expression Analysis (LTEA) Assay for CYP2C9 using HepaRG (AID 2283484)
In short: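 Differentiated human HepaRG cells were exposed 48 h in serum-free induction medium to eight half-log concentrations up to 100 uM in 0.5% DMSO. CYP2C9 mRNA was measured by qRT-PCR, normalized to ACTB, GAPDH and POLR2A, and fitted bidirectionally against DMSO.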

CYP4A11 (gene 1579) = assay: LTEA_HepaRG_CYP4A11: Life Technologies and Expression Analysis (LTEA) Assay for CYP4A11 using HepaRG (AID 2283486)
In short: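 Differentiated HepaRG cells, 48 h after plating, exposed in duplicate for 48 h to 8 half-log concentrations up to 100 uM in 0.5% DMSO in serum-free induction medium. CYP4A11 mRNA measured by TaqMan qRT-PCR, normalized to ACTB, GAPDH and POLR2A.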

[14] = read-out: Cytochrome P450 2C19 (Homo sapiens) (UniProt P33261); assay: LTEA_HepaRG_CYP2C19: Life Technologies and Expression Analysis (LTEA) Assay for CYP2C19 using HepaRG (AID 2283482)
In short: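 Differentiated HepaRG cells in serum-free induction medium exposed 48 h in duplicate, 8 concentrations from 100 uM by half-log steps in 0.5% DMSO. CYP2C19 mRNA measured by TaqMan qRT-PCR, normalized to ACTB, GAPDH, POLR2A. Bidirectional fit versus DMSO.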

CYP2E1 (gene 1571) = assay: LTEA_HepaRG_CYP2E1: Life Technologies and Expression Analysis (LTEA) Assay for CYP2E1 using HepaRG (AID 2283485)
In short: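 HepaRG cells, plated 48 h, then exposed 48 h in serum-free induction medium to eight half-log concentrations from 100 uM in 0.5% DMSO, duplicate. CYP2E1 mRNA by qRT-PCR, normalized to ACTB/GAPDH/POLR2A; bidirectional fit versus DMSO.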

Measured: AC50

Caspase-3 (Homo sapiens), sequence (P42574 whole entry, looked up): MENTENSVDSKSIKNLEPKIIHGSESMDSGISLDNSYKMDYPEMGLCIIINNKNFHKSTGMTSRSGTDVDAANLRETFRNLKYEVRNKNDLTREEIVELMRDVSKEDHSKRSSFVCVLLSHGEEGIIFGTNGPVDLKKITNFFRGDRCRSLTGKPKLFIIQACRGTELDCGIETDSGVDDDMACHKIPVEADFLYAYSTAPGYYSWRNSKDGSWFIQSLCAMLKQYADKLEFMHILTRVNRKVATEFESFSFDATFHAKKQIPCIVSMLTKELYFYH
Apoptosis regulator Bcl-2 (Homo sapiens), sequence (P10415 whole entry, looked up): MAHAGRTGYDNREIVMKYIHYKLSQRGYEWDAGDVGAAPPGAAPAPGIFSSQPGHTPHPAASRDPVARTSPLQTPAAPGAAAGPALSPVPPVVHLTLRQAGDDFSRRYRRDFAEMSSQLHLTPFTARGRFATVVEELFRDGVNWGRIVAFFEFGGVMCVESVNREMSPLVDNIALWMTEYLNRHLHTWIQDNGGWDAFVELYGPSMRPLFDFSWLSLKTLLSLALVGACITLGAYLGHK
Cytochrome P450 2C19 (Homo sapiens), sequence (P33261 whole entry, looked up): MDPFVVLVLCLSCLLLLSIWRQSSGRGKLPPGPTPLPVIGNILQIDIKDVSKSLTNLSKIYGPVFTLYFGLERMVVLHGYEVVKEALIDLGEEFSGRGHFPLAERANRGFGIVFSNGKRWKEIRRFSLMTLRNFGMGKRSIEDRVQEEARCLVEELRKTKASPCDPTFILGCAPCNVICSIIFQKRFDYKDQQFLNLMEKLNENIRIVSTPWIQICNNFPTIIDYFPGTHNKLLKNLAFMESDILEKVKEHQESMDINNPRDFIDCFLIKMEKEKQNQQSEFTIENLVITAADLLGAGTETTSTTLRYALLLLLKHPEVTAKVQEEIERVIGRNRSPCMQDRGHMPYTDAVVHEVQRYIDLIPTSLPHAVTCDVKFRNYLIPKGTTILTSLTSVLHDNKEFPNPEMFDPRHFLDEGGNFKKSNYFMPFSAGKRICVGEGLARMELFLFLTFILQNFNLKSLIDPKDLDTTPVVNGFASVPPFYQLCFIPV

O=C(O)C(F)(F)C(F)(F)C(F)(F)C(F)(F)C(F)(F)C(F)(F)C(F)(F)C(F)(F)C(F)(F)F
active: [1] 78.4 µM | [2] 68.1 µM | [4] 12.6 µM | [5] 81.1 µM | [6] 23 µM | BCL2L11 (gene 10018) 12.1 µM | [7] 30.8 µM | [9] 90.6 µM | Caspase-3 (Homo sapiens) 82.5 µM | [11] 22.2 µM | [12] 86 µM | [13] 80.1 µM | CYP2C8 (gene 1558) 76.6 µM | CYP2C9 (gene 1559) 74.2 µM | CYP4A11 (gene 1579) 81.5 µM
inactive: [3] | [8] | [10]

C=CC(=O)NCNC(=O)C=C
inactive: [1] | [2] | [3] | [4] | [5] | [6] | BCL2L11 (gene 10018) | [7] | [8] | [9] | Caspase-3 (Homo sapiens) | [10] | [11] | [12] | [13] | CYP2C8 (gene 1558) | CYP2C9 (gene 1559) | CYP4A11 (gene 1579)

CC(C)(O)C(=O)Nc1ccc([N+](=O)[O-])c(C(F)(F)F)c1
active: [2] 0.0354 µM | [3] 0.0265 µM | BCL2L11 (gene 10018) 0.0415 µM | [7] 0.0349 µM | [9] 0.0296 µM | [11] 0.0406 µM | [12] 0.0142 µM | [13] 44.3 µM | CYP2E1 (gene 1571) 37.1 µM | CYP4A11 (gene 1579) 42 µM
inactive: [1] | [4] | [5] | [6] | [8] | Caspase-3 (Homo sapiens) | [10] | [14] | CYP2C8 (gene 1558) | CYP2C9 (gene 1559)
